Holding throughout (test): DAPPL (digital affinity profiling via proximity ligation, sequencing); 10 mM Tris-HCl pH 7.5, 50 mM NaCl, 1 mM DTT, 4% glycerol, room temperature, 30 min; GST-TFs on glutathione beads, 16-mer random dsDNA library, 0.1% formaldehyde crosslink after washing; high values mean tight binding
One assay addresses T1, FLI1 (Homo sapiens, UniProt Q01543 1-452).
T1 sequence: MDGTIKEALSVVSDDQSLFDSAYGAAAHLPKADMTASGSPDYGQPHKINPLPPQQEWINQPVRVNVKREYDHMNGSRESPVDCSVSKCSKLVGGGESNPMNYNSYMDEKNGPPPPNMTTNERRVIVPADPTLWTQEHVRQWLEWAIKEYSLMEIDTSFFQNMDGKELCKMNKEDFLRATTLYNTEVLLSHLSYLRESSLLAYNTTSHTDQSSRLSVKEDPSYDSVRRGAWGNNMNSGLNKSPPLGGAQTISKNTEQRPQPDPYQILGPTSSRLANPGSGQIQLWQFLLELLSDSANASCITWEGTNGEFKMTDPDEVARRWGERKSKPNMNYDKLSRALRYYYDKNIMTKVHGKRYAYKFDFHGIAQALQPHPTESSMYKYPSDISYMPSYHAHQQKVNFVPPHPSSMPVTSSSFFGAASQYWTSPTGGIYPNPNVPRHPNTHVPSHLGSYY
The conditions noted are these: protein: recombinant; tags: N-terminal GST; dsDNA, one strand shown. In short, it runs like this: (§1)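 The binding signal reported is, for every hexamer, its read frequency for a factor over its read frequency for the tag-only sample. Reads came from pools of yeast-expressed, GST-fused human transcription factors on glutathione beads, barcoded with DNA and mixed with that sample, which were incubated with 200 nmole of a random double-stranded 16-mer DNA library in Tris/NaCl/DTT/glycerol buffer at room temperature for 30 min. After washing, the pools were crosslinked with 0.1% formaldehyde, proximity-ligated with BsaI/T4 ligase for 1 h at 37 °C, PCR-amplified and sequenced on an Illumina NextSeq500.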

For another assay, the target named is T2, ELK1 (Homo sapiens, UniProt P19419 1-428).
T2 sequence: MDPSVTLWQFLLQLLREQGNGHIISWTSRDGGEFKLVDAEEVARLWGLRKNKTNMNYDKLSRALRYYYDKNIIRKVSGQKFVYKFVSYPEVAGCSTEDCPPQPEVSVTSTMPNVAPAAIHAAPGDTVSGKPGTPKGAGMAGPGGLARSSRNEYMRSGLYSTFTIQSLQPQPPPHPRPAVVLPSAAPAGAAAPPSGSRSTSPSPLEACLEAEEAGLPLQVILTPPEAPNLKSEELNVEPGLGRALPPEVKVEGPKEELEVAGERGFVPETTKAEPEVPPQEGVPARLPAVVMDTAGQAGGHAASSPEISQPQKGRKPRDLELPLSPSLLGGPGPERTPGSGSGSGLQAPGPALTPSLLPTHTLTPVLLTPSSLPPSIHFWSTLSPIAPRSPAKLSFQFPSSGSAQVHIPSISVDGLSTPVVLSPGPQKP
To be noted: protein: recombinant; tags: N-terminal GST; dsDNA, one strand shown. The method in brief:
as §1

The target in a further assay is T3, GABPA (Homo sapiens, UniProt Q06546 1-454).
T3 sequence: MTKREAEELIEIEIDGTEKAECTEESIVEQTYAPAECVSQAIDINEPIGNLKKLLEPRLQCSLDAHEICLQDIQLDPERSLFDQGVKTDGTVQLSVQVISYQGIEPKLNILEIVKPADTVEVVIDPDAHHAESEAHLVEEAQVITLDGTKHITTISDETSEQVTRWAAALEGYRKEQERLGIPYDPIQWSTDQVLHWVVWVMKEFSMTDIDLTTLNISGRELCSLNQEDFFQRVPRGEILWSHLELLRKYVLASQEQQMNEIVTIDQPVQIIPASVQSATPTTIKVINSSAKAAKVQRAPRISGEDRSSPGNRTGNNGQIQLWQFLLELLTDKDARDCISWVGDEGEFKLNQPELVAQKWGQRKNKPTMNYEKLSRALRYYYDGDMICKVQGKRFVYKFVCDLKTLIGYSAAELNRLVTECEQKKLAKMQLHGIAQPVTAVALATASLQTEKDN
To be noted: protein: recombinant; tags: N-terminal GST; dsDNA, one strand shown. In short, it runs like this: as §1

Another assay addresses T4, ERG (Homo sapiens, UniProt P11308 1-479).
T4 sequence: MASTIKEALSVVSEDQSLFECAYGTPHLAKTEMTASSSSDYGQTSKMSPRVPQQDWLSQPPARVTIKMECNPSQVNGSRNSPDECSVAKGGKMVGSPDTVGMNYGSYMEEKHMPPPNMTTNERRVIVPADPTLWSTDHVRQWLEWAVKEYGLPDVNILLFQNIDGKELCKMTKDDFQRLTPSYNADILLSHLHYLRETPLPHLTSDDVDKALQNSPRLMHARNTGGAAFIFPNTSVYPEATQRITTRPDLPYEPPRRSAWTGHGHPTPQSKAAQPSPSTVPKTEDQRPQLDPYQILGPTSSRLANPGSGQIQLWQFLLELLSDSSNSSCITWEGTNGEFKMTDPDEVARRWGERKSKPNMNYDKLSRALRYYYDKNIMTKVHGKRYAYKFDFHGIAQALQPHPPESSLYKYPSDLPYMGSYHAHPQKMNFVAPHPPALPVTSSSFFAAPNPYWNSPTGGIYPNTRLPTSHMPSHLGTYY
To be noted: protein: recombinant; tags: N-terminal GST; dsDNA, one strand shown. In short, it runs like this:
as §1

The next assay deals with ELF1 (Homo sapiens, UniProt P32519 1-619). The conditions noted are these: protein: recombinant; tags: N-terminal GST; dsDNA, one strand shown. In short, it runs like this:
as §1

Another assay deals with T5, EHF (Homo sapiens, UniProt Q9NZC4 1-300).
T5 sequence: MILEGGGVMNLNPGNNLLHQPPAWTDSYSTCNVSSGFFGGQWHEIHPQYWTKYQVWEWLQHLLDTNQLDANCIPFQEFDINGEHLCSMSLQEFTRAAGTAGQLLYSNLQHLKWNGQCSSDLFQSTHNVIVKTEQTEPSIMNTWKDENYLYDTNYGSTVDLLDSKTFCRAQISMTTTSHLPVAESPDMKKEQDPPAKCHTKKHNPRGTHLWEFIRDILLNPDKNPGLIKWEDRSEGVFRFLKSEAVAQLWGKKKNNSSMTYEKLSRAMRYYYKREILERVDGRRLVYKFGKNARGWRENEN
The conditions noted are these: protein: recombinant; tags: N-terminal GST; dsDNA, one strand shown. The method in brief: as §1

Another assay addresses SPI1 (Homo sapiens, UniProt P17947 1-270). To be noted: protein: recombinant; tags: N-terminal GST; dsDNA, one strand shown. The method in brief:
as §1

The next assay concerns the target SPIB (Homo sapiens, UniProt Q01892 1-262). The conditions noted are these: protein: recombinant; tags: N-terminal GST; dsDNA, one strand shown. The method in brief:
as §1

Another assay concerns the target T6, ELK3 (Homo sapiens, UniProt P41970 1-407).
T6 sequence: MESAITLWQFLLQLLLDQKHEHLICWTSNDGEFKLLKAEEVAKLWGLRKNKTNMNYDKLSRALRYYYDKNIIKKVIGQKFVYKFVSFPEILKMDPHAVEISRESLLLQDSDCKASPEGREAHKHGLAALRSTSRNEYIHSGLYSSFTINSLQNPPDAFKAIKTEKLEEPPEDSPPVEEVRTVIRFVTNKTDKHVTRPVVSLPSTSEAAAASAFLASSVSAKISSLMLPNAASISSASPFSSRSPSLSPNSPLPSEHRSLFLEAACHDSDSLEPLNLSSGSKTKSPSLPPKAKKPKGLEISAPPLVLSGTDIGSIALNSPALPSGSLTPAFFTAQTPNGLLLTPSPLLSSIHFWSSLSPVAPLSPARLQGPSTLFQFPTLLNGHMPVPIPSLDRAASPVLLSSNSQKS
To be noted: protein: recombinant; tags: N-terminal GST; dsDNA, one strand shown. In short, it runs like this:
as §1

The target of a further assay is T7, FEV (Homo sapiens, UniProt Q99581 1-238).
T7 sequence: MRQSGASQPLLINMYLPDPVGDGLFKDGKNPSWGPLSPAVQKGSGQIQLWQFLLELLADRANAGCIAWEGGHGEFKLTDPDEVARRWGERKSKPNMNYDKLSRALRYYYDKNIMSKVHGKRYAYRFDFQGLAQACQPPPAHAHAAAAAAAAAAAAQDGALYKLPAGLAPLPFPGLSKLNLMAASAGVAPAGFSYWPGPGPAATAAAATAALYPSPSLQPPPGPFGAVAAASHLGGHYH
The conditions noted are these: protein: recombinant; tags: N-terminal GST; dsDNA, one strand shown. The method in brief:
as §1

The target in another assay is ETV5 (Homo sapiens, UniProt P41161 1-510). The conditions noted are these: protein: recombinant; tags: N-terminal GST; dsDNA, one strand shown. The method in brief: as §1
In the next assay the target is HSF1 (Homo sapiens, UniProt Q00613 1-529). To be noted: protein: recombinant; tags: N-terminal GST; chain copies: 3; dsDNA, one strand shown. In short, it runs like this: as §1
The target of the next assay is T8, SPIC (Homo sapiens, UniProt Q8N5J4 1-248).
T8 sequence: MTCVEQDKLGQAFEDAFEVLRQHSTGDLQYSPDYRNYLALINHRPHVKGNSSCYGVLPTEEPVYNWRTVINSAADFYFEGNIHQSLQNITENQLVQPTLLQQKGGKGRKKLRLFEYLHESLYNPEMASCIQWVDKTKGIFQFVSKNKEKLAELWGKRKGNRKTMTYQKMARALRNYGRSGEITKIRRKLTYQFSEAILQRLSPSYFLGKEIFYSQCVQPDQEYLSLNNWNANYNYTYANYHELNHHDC
The conditions noted are these: protein: recombinant; tags: N-terminal GST; dsDNA, one strand shown. The method in brief:
as §1

For another assay, the target named is ELF4 (Homo sapiens, UniProt Q99607 1-663). To be noted: protein: recombinant; tags: N-terminal GST; dsDNA, one strand shown. In short, it runs like this:
as §1

For a further assay, the target named is T9, ELK4 (Homo sapiens, UniProt P28324-2 1-405).
T9 sequence: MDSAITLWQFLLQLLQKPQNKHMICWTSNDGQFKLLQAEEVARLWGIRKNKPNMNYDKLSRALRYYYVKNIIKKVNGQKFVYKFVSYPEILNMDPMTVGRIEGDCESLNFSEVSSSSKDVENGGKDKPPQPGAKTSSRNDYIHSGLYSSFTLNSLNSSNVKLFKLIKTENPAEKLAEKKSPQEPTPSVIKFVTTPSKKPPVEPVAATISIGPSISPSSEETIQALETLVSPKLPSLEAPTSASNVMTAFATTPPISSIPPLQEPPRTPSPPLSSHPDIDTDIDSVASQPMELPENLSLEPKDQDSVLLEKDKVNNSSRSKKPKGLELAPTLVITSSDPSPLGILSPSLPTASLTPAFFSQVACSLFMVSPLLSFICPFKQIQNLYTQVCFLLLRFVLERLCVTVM
To be noted: protein: recombinant; tags: N-terminal GST; dsDNA, one strand shown. In short, it runs like this: as §1

The target in another assay is T10, ETV2 (Homo sapiens, UniProt O00321 1-342).
T10 sequence: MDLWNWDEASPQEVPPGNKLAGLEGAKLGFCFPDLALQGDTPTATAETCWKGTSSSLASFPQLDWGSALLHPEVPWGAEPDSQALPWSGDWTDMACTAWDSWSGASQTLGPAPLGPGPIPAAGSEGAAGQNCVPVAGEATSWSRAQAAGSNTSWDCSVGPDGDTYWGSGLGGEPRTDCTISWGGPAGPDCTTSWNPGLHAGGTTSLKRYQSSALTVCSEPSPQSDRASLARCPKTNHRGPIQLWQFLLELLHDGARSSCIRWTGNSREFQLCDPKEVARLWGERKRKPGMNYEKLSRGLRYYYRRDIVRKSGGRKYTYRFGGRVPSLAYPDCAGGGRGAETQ
The conditions noted are these: protein: recombinant; tags: N-terminal GST; dsDNA, one strand shown. The method in brief:
as §1

The next assay deals with CRX (Homo sapiens, UniProt O43186 1-299). To be noted: protein: recombinant; tags: N-terminal GST; dsDNA, one strand shown. The method in brief: as §1
For the next assay, the target named is ETV1 (Homo sapiens, UniProt P50549 1-477). To be noted: protein: recombinant; tags: N-terminal GST; dsDNA, one strand shown. The method in brief: as §1
Chain of ETV1 (P50549 whole entry): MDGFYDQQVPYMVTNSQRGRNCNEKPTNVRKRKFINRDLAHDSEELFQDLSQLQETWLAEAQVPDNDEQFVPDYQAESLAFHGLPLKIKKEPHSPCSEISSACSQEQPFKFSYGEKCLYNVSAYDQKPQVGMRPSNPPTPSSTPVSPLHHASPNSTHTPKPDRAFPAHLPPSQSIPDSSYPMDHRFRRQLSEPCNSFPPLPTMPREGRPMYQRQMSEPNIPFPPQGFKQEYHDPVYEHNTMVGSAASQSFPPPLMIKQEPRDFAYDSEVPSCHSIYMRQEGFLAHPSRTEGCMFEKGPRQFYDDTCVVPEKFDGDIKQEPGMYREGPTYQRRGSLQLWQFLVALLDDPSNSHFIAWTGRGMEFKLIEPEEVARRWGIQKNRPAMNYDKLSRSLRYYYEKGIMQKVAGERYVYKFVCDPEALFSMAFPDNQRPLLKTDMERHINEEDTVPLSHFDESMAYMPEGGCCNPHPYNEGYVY

Chain of SPIB (Q01892 whole entry): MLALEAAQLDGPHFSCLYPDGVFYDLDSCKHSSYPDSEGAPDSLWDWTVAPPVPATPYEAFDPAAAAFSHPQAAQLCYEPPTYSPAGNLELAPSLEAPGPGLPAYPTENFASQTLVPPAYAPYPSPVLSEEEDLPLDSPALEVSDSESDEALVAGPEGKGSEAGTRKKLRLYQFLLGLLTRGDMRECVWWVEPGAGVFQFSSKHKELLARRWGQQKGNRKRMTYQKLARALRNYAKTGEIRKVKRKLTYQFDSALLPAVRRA
Chain of CRX (O43186 whole entry): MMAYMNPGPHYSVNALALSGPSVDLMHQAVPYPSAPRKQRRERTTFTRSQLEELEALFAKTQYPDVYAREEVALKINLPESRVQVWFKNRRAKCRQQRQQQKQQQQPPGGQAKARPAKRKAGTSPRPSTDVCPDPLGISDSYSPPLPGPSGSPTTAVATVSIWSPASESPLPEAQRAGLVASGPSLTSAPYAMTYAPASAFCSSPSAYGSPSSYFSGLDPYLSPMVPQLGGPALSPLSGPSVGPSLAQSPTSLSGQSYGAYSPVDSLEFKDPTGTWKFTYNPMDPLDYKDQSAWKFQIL
Chain of ELF1 (P32519 whole entry): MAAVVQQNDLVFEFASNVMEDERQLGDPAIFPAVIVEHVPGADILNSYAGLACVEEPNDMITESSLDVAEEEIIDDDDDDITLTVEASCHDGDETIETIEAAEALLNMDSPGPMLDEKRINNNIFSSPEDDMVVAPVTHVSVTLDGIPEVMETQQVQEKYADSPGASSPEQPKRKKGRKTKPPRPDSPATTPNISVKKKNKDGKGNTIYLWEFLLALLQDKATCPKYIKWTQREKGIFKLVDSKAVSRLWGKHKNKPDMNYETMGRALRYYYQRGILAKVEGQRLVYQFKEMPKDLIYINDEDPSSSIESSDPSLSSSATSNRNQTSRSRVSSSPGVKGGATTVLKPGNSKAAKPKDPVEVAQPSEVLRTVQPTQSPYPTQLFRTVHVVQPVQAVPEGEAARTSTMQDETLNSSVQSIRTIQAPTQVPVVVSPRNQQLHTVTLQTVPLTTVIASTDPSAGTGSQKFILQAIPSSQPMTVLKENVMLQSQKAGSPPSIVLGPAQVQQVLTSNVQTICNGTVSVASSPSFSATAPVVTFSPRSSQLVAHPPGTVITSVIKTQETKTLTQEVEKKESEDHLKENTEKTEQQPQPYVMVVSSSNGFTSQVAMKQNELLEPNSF
Chain of ELF4 (Q99607 whole entry): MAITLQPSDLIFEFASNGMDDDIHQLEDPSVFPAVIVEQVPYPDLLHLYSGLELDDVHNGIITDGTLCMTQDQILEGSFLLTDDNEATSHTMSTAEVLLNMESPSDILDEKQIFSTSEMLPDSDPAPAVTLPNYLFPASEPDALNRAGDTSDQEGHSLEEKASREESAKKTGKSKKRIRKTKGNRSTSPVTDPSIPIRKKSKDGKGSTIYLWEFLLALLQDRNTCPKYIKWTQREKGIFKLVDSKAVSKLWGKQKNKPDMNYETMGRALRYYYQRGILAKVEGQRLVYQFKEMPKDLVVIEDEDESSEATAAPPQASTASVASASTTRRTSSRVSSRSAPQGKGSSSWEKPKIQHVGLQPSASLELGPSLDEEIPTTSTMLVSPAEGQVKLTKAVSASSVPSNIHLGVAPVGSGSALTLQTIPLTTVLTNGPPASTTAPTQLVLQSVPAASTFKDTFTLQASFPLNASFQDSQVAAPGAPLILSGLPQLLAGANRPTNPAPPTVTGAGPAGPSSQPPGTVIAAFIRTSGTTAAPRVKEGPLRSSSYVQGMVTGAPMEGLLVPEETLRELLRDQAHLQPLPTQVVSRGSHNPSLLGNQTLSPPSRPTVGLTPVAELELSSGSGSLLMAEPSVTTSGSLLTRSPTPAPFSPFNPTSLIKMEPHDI
Chain of HSF1 (Q00613 whole entry): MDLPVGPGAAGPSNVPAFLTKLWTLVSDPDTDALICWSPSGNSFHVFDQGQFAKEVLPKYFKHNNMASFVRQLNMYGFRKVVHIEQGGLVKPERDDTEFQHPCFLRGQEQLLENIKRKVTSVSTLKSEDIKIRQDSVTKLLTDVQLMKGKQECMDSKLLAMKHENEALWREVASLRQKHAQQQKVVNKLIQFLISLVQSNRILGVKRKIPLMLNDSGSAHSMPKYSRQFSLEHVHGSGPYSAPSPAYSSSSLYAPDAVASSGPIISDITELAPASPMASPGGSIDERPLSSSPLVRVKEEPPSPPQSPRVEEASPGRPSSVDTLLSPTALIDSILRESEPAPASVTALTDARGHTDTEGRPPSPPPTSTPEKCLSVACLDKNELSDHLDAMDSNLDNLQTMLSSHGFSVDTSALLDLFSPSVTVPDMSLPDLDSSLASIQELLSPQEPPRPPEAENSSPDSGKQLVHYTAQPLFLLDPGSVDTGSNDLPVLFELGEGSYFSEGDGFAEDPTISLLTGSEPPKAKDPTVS
Chain of ETV5 (P41161 whole entry): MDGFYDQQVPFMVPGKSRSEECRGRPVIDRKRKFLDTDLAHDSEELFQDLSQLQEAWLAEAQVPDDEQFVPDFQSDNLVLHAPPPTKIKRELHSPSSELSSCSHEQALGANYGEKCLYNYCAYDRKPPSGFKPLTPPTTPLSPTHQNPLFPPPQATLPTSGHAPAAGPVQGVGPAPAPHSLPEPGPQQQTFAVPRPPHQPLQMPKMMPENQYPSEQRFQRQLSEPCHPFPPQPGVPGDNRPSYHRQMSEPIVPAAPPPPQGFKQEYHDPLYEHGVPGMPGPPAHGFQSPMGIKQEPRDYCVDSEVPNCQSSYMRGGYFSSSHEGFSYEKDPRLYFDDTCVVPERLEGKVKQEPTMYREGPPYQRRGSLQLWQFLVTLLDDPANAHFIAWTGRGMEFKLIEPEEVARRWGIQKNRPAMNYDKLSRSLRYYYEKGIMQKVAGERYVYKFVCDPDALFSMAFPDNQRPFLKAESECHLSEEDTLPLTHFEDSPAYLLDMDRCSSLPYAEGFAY

Turning to TTATCA, the binding signal was 1.16 fold enrichment (6-mer frequency, TF over GST control) with FLI1; 1.15 fold enrichment (6-mer frequency, TF over GST control) with ELK1; 1.05 fold enrichment (6-mer frequency, TF over GST control) in the assay with GABPA; 1.06 fold enrichment (6-mer frequency, TF over GST control) with ERG; 1.15 fold enrichment (6-mer frequency, TF over GST control) with ELF1; 1.02 fold enrichment (6-mer frequency, TF over GST control) with EHF. Moreover, the binding signal is 1.09 fold enrichment (6-mer frequency, TF over GST control) with SPI1; 1.1 fold enrichment (6-mer frequency, TF over GST control) with SPIB; 1.17 fold enrichment (6-mer frequency, TF over GST control) in the assay with ELK3; 1.06 fold enrichment (6-mer frequency, TF over GST control) with FEV; 1.05 fold enrichment (6-mer frequency, TF over GST control) with ETV5; 1.44 fold enrichment (6-mer frequency, TF over GST control) with HSF1. Further, the binding signal with SPIC was 1.12 fold enrichment (6-mer frequency, TF over GST control); with ELF4 it was 1.08 fold enrichment (6-mer frequency, TF over GST control); with ELK4, 1.2 fold enrichment (6-mer frequency, TF over GST control); with ETV2 it was 1.13 fold enrichment (6-mer frequency, TF over GST control); in the assay with CRX it was 2.19 fold enrichment (6-mer frequency, TF over GST control); with ETV1, 1.06 fold enrichment (6-mer frequency, TF over GST control).

The record behind these values is PMC7862700, “An all-to-all approach to the identification of sequence-specific readers for epigenetic DNA modifications on cytosine”.
